In PubChem BioAssay (NCI):
Compounds without any hit were thinned out: in the full panel of roughly 79,000, 15% have a hit. Unmarked numbers belong to inactive results. Activity calls are given as the source filed them. Cut-off read from the data, not from the text of the source: active = growth inhibition above about 70%; inactive = the rest.

Assays:
[1] = NCI Yeast Anticancer Drug Screen. Data for the rad50 strain (AID 155);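 note: 0% = growth of vehicle-only cultures of the same strain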; conditions: S. cerevisiae rad50 strain growth inhibition, stronger effect = higher value
Outline: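 Inhibition values express reduced yeast growth in compound-treated cultures relative to vehicle-treated controls.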

[2] = NCI Yeast Anticancer Drug Screen. Data for the mec2-1 strain (AID 157); conditions: S. cerevisiae mec2-1 strain, stronger effect = higher value
Outline: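 Test agents were screened against the mec2-1 yeast strain, with defined DNA repair or cell cycle alteration. Growth was scored as inhibition against vehicle-only controls.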

[3] = NCI Yeast Anticancer Drug Screen. Data for the sgs1 mgt1 strain (AID 161);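 note: 0% = growth of cultures given vehicle only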; conditions: S. cerevisiae sgs1 mgt1 strain, stronger effect = higher value
Outline: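 Inhibition of yeast growth, normalised to vehicle-treated controls, is reported for a strain bearing genetic alterations in DNA damage repair.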

[4] = NCI Yeast Anticancer Drug Screen. Data for the cln2 rad14 strain (AID 165);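 note: 0% = growth equal to vehicle treated cultures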; conditions: S. cerevisiae cln2 rad14 strain, stronger effect = higher value
Outline: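 Growth of compound-exposed yeast (cln2 rad14 genotype) measured and expressed as inhibition relative to vehicle.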

[5] = NCI Yeast Anticancer Drug Screen. Data for the bub3 strain (AID 167); conditions: S. cerevisiae bub3 mutant strain, stronger effect = higher value
Outline: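 Steps: expose the mutant yeast strain to compound; grow alongside vehicle-treated cultures; measure growth; express inhibition against the vehicle cultures.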

[6] = NCI Yeast Anticancer Drug Screen. Data for the mlh1 rad18 strain (AID 175); conditions: S. cerevisiae mlh1 rad18 strain growth inhibition, stronger effect = higher value
Outline: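 In this whole-cell yeast screen, a strain with altered DNA damage repair is challenged with compound, and its growth is measured against matched vehicle-treated controls.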

[7] = at 5.0 µM (retest, dose inferred, filed as 0.5)
[8] = at 50.0 µM (retest, dose inferred, filed as 5.0)

Structure (SMILES) | growth inhibition [1, 7] | growth inhibition [1, 8] | growth inhibition ([1]; at 50.0 µM) | growth inhibition [2, 7] | growth inhibition [2, 8] | growth inhibition ([2]; at 50.0 µM) | growth inhibition [3, 7] | growth inhibition [3, 8] | growth inhibition ([3]; at 50.0 µM) | growth inhibition [4, 7] | growth inhibition [4, 8] | growth inhibition ([4]; at 50.0 µM) | growth inhibition [5, 7] | growth inhibition [5, 8] | growth inhibition ([5]; at 50.0 µM) | growth inhibition [6, 7] | growth inhibition [6, 8] | growth inhibition ([6]; at 50.0 µM)
O=S1(=O)CC(Cl)(Cl)C1 | 3% | 49% | 19.6% | 3% | 52% | 2.85% | 7% | 20% | 15.1% | -1% | 25% | 75.3% (active) | 4% | 58% | -17.8% | 5% | 58% | 11.6%
CCOC(=N)CCCSSc1ccc(N=[N+]=[N-])cc1 | 15% | 99% (active) | 98.7% (active) | -15% | 99% (active) | 99.2% (active) | -5% | 97% (active) | 99% (active) | -7% | 97% (active) | 98.5% (active) | -7% | 99% (active) | 98.8% (active) | -3% | 99% (active) | 99.2% (active)
CN1C(=O)C2N(C(=O)C1(C)S)c1ccccc1C2(C)C (stereo not given) | -5% | 37% | 47.7% | -4% | 29% | 32.5% | -3% | 41% | 15.7% | -14% | 49% | -17.6% | -4% | 25% | 10.3% | -1% | 32% | 24.8%
CCCCCCCCCCCCCCCCN(CC)CC | 99% (active) | 99% (active) | 99.6% (active) | 99% (active) | 99% (active) | 99.7% (active) | 99% (active) | 100% (active) | 99.4% (active) | 97% (active) | 99% (active) | 99.3% (active) | 98% (active) | 99% (active) | 99.7% (active) | 99% (active) | 99% (active) | 99.6% (active)
O=C1Oc2ccccc2C1c1ccccc1 (stereo not given) | 16% | 90% (active) | 28.6% | 1% | 87% (active) | 35.5% | 4% | 91% (active) | -2.1% | 10% | 92% (active) | 8.4% | -1% | 95% (active) | 34.5% | 1% | 93% (active) | 27.5%
COC1C=COC2(C)Oc3c(C)c(O)c4c(O)c(c(C5SCCS5)c(O)c4c3C2=O)NC(=O)C(C)=C/C=C\C(C)C2OC(C)(C)OC(C2C)C(C)C(OC(C)=O)C1C (stereo not given) | 5% | 83% (active) | 86.7% (active) | 8% | 93% (active) | 93.6% (active) | -2% | 36% | 90.8% (active) | 20% | 93% (active) | 90.3% (active) | 5% | 95% (active) | 83.8% (active) | 9% | 92% (active) | 87.8% (active)
COc1ccc(C2=C(Cl)C(=O)N(c3ccc(OC)cc3OC)C(=O)C2(Cl)Cl)cc1 | 4% | 42% | 74.5% (active) | -9% | 36% | 89.9% (active) | 5% | 54% | 70.8% (active) | -9% | 25% | 44.5% | -5% | 28% | 56.5% | 3% | 8% | 79.8% (active)
Nc1nc(-c2ccccc2)c(-c2ccccc2)c(-c2nc(N)nc(-c3ccccc3)c2-c2ccccc2)n1 | 7% | -3% | -4% | 6% | 16% | -6% | -1% | 0% | -16.9% | 21% | 12% | 2.45% | -1% | -9% | -17.1% | -12% | -16% | 7.8%
O=C1NC(=O)N(c2ccc([N+](=O)[O-])cc2)C1=O | 9% | 3% | -0.3% | 8% | 2% | 1.1% | 3% | 6% | -2.95% | 9% | 5% | 18.1% | 6% | 5% | -4.4% | 0% | 7% | 10.2%
O=[N+]([O-])c1ccc2c(N=Nc3ccc4ccccc4c3O)c(O)cc(S(=O)(=O)O)c2c1 | 32% | 34% | 85.6% (active) | 13% | 17% | 55.8% | 17% | 29% | 74.7% (active) | -32% | -68% | 30.6% | -7% | 22% | 82.7% (active) | 9% | 36% | 86.5% (active)
